# Test results from PubChem BioAssay (Tox21).
# “And” between values parts separate entries of the source, which are not always exact repeats. Equal entries are not always repeated. Records with an inconclusive call do not appear. Where a call stands in place of a potency, no number is given. The source holds several records for some structures; these can differ, active in one and inactive in another. The source made the active and inactive calls. Unless noted, the call rests on the fitted dose curve; in most records, active means well fitted curve in the direction sought with a large enough effect in the repeat runs; inconclusive means weak or mixed curves; inactive means no such curve, though single readings can be large; an effect the other way counts as inactive or inconclusive.
# How the values were obtained:
# [1] = qHTS assay to identify small molecule agonists of H2AX (AID 1224845; active means well fitted activation curve with a large enough effect in the signal ratio in the repeat runs, not every such curve was filed as active; the % refers to the signal ratio)
# In short: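 Wild-type CHO-K1 cells, plated overnight, exposed 3hr at 37C to 15 concentrations (0.76% DMSO final). Lysed, then HTRF anti-pH2AX (S139) cryptate and anti-H2AX-d2 antibodies, 24 hr room temperature; 665/620 nm emission read.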
# [2] = qHTS assay to identify small molecule agonists of the hypoxia (HIF-1) signaling pathway (AID 1224846; active means well fitted activation curve with a large enough effect in the signal ratio in the repeat runs, not every such curve was filed as active; the % refers to the signal ratio; further: potency means the concentration at half of the fitted maximal effect)
# In short: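 HRE-bla ME-180 beta-lactamase reporter cells in medium with 0.5% dialyzed FBS, pre-incubated 5 h then exposed to compounds 17 h at 37C, 5% CO2; reporter induction read with CCF4-AM FRET substrate.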
# [3] = qHTS assay to identify small molecule agonists of H2AX - cell viability counter screen (AID 1224847; calls by dose curve; further: nearly all actives have a fitted effect of over 30% in size; further: potency means the concentration at half of the fitted maximal effect)
# In short: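 Wild-type CHO-K1 cells (10% FBS medium) were plated overnight at 37C, exposed to compounds at 15 concentrations for 3 hr at 37C (0.76% DMSO final), and viability was read as CellTiter-Glo luminescence after 30 min at room temperature.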
# [4] = qHTS assay to identify small molecule antagonists of the estrogen related receptor (ERR) signaling pathway from Tox21 library (AID 1224848); further: nearly all actives have a fitted effect of over 50% in size; further: potency means the concentration at half of the fitted maximal effect
# In short: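 Luminescent reporter read-out (ONE-Glo) from NTP's ERR cell line after 18 h treatment at 37 C with DMSO-dissolved Tox21 compounds; cells pre-plated 6 h beforehand at 2,000 per well.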
# [5] = qHTS assay to identify small molecule agonists of the estrogen related receptor (ERR) signaling pathway from Tox21 library (AID 1224849; calls by dose curve; further: nearly all actives have a fitted effect of over 15% in size); conditions: ERR reporter cell line, ONE-Glo luciferase, 18 h; at 92.4 µM (top of the series)
# In short: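 ERR reporter cells (NTP line) pre-incubated 6 hours at 37 C, then exposed to compounds for 18 hours at 37 C. ONE-Glo luciferase luminescence was read after 30 minutes at room temperature.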
# [6] = qHTS RealTime-Glo MT Cell Viability Assay in HepG2 cells - 24 hour (AID 1224867); further: nearly all actives have a fitted effect of over 50% in size
# In short: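 HepG2 suspension premixed with RealTime-Glo reagents is plated at 600 cells per well and left 5 h at 37 C/5% CO2. Compounds in DMSO then go in, and bioluminescence reflecting viable cell number is recorded over 40 h.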
# [7] = A CellTox Green Cytotoxicity Assay to monitor cytotoxicity in HEK293 cells - 0 hour (AID 1224869); further: nearly all actives have a fitted effect of over 50% in size; further: potency means the concentration at half of the fitted maximal effect
# In short: (§1)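 HEK293 cells, 600/well, were preincubated 5 hours and then exposed to compounds at 37 C for up to 40 hours. A cell-impermeant cyanine dye staining dead-cell DNA was read by fluorescence at 0, 8, 16, 24, 32 and 40 h time points.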
# [8] = qHTS RealTime-Glo MT Cell Viability Assay in HepG2 cells - 40 hour (AID 1224870); further: nearly all actives have a fitted effect of over 50% in size
# In short: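 HepG2 cells (600/well) mixed with RealTime-Glo MT reagent, settled 5 h at 37 C/5% CO2 before compound addition. Nonlytic NanoLuc luminescence from viable-cell prosubstrate reduction read repeatedly during 40 h treatment at 37 C.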
# [9] = A CellTox Green Cytotoxicity Assay to monitor cytotoxicity in HEK293 cells - 40 hour (AID 1224871); further: nearly all actives have a fitted effect of over 45% in size; further: potency means the concentration at half of the fitted maximal effect
# In short: as §1
# [10] = qHTS RealTime-Glo MT Cell Viability Assay in HEK293 cells - 32 hour (AID 1224868); further: nearly all actives have a fitted effect of over 50% in size; further: potency means the concentration at half of the fitted maximal effect
# In short: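 Reads taken at 0, 8, 16, 24, 32 and 40 h from the same wells. HEK293 cells (600/well) carried RealTime-Glo reagents from seeding, with compound added after a 5 h settle at 37 C.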
SMILES,Potency [1],Potency [2],Potency [3],Potency [4],"activity change, positive = activation [5]",Potency [6],Potency [7],Potency [8],Potency [9],Potency [10]
CC(C)CCOCc1ccccc1,inactive,inactive,inactive,inactive,4.72% (inactive),inactive,inactive,inactive,inactive,–
CC(=O)C1=C(C)[C@@H]2C[C@@]3(C1)[C@H](C)CC[C@H]3C2(C)C,inactive,inactive,inactive,–,–,inactive,inactive,inactive,32.3 µM (active) and inactive,inactive
COC(=O)c1cccc(C(=O)OC)c1,inactive,inactive,inactive,–,–,inactive,inactive and 43.6 µM (active),inactive,inactive and 38.9 µM (active),–
C/C=C/c1ccc(OCC)c(O)c1,inactive,inactive,inactive,–,–,inactive,inactive,inactive,inactive,inactive
O,inactive,inactive,inactive,–,–,inactive,inactive,inactive,inactive,–
O=C(O)CP(=O)(O)O,inactive,inactive,inactive,–,–,inactive,inactive,inactive,inactive,inactive
CC(=O)OCCOCCOCCOC(C)=O,inactive,inactive,inactive,–,–,inactive,inactive,inactive,inactive,inactive
Cc1ccnc2c1NC(=O)c1cccnc1N2C1CC1,inactive,inactive,inactive,–,–,inactive,inactive,inactive,inactive,–
CC(=O)OCC1=C(C(=O)O)N2C(=O)[C@@H](NC(=O)Cc3cccs3)[C@H]2SC1,inactive,inactive,inactive,–,–,inactive,inactive,inactive,inactive,inactive
[Cl][In]([Cl])[Cl],inactive,inactive,inactive,34.4 µM (active),-22.9% (inactive) and -30% (inactive),inactive,inactive,inactive,inactive,–
Nc1nc(=S)c2[nH]cnc2[nH]1,inactive,inactive,inactive,–,–,inactive,inactive,inactive,inactive,23.9 µM (active) and 19.5 µM (active)
CCCN[C@H]1CCc2nc(N)sc2C1,inactive,inactive,inactive,–,–,inactive,inactive,inactive,inactive,inactive
CCN(CC)c1ccc2c(C)cc(=O)oc2c1,inactive,44 µM (active) and 43.6 µM (active),inactive,–,–,inactive,inactive,inactive,inactive,–
O=C(Cl)c1cccc(C(=O)Cl)c1,inactive,inactive,inactive,–,–,inactive,inactive,inactive,inactive,inactive
O=C(OCc1ccccc1)c1ccc(O)cc1,inactive,inactive,inactive,–,–,inactive,inactive,inactive,inactive,inactive
C[N+]1([O-])CCOCC1,inactive,inactive,inactive,inactive,-0.0985% (inactive),inactive,inactive,inactive,inactive,–
C=C(C)C(=O)O,inactive,inactive,inactive,–,–,inactive,inactive,inactive,inactive,inactive
NC(=Nc1ccccc1)Nc1ccccc1,inactive,inactive,inactive,inactive,–,inactive,inactive,inactive,inactive,–
CCc1ccc(C(c2ccc(CC)cc2)C(Cl)Cl)cc1,inactive,inactive,115 µM (active),–,–,inactive,inactive,inactive,–,–
CC(C)(C)NCC(O)c1cc(O)cc(O)c1 (configuration not stated),inactive,inactive,inactive,–,–,inactive,inactive,inactive,inactive,inactive
O=C(Oc1ccccc1)c1ccccc1O,inactive,inactive,inactive,–,–,inactive,inactive,inactive,inactive,–
CCC[C@H](N[C@@H](C)C(=O)N1[C@H](C(=O)O)C[C@@H]2CCCC[C@@H]21)C(=O)OCC,inactive,inactive,inactive,–,–,inactive,inactive,inactive,inactive,inactive
CC1=C(C=O)C(C)(C)CC=C1,inactive,inactive,inactive,inactive,0.302% (inactive),inactive,inactive,inactive,inactive,–
CCC(=O)/C=C/C1C(C)=CCCC1(C)C (configuration not stated),inactive,inactive,inactive,–,–,inactive,inactive,inactive,49.1 µM (active) and inactive,inactive
CC(C)(C)NC(=O)[C@@H]1CN(Cc2cccnc2)CCN1C[C@@H](O)C[C@@H](Cc1ccccc1)C(=O)N[C@H]1c2ccccc2C[C@H]1O,inactive,inactive,inactive,–,–,inactive,inactive,inactive,inactive,inactive
